# Inconclusive results are not listed. Active and inactive are the calls of the source. How the source made its calls, unless noted: active means hit-call score of the fitted dose curve at least 0.9, where 1 is the maximum; inactive means score below 0.9.
# Experiments:
# [1] = target: CCAAT/enhancer-binding protein beta (Homo sapiens) (UniProt P17676); assay: ATG_C_EBP_CIS: Attagene CIS-FACTORIAL HepG2 Assay for human CCAAT/Enhancer Binding Protein (C/EBP) beta (AID 2282927); conditions: HepG2 Attagene cis-factorial transcription factor reporter; actives raise or lower the signal
# In short: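 Changes in reporter mRNA, rather than exogenous chimeric receptor activity, reflect native C/EBP signalling in transfected HepG2 cells dosed for 24 h; transcripts are detected by RT-PCR and capillary electrophoresis.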
# [2] = ATG_GATA_CIS: Attagene CIS-FACTORIAL HepG2 Assay for human GATA Binding Protein (AID 2282944); conditions: HepG2 GATA cis-element reporter, Attagene multiplex mRNA; actives raise or lower the signal
# In short: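 Transient MRTU transfection, HepG2, 24 h compound exposure. Total RNA → oligo(dT) RT → PCR → 6-FAM primer extension → HpaI cut → CE. Bidirectional fit vs DMSO.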
# [3] = target: Hypoxia-inducible factor 1-alpha (Homo sapiens) (UniProt Q16665); assay: ATG_HIF1a_CIS: Attagene CIS-FACTORIAL HepG2 Assay for human Hypoxia Inducible Factor 1 (HIF1A) (AID 2282951); conditions: HepG2 Attagene cis-factorial HIF1a reporter transcription; actives raise or lower the signal
# In short: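 Cis-element reporter constructs were transiently transfected into HepG2 cells, which were treated for 24 h; reporter RNA was reverse-transcribed, amplified, labelled and resolved by capillary electrophoresis.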
# [4] = target: Hepatocyte nuclear factor 6 (Homo sapiens) (UniProt Q9UBC0); assay: ATG_HNF6_CIS: Attagene CIS-FACTORIAL HepG2 Assay for human Hepatocyte Nuclear Factor 6 (HNF6) (AID 2282952); conditions: HepG2 Attagene cis-factorial HNF6 reporter transcription; actives raise or lower the signal
# In short: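 Readout: fluorescent reporter-transcript fragments resolved by capillary electrophoresis after RT-PCR, reflecting endogenous factor activity in transfected HepG2. Exposure 24 h. Gain or loss of signal fitted bidirectionally against DMSO.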
# [5] = target: Heat shock factor protein 1 (Homo sapiens) (UniProt Q00613); assay: ATG_HSE_CIS: Attagene CIS-FACTORIAL HepG2 Assay for human Heat Shock Transcription Factor 1 (HSE) (AID 2282953); conditions: HepG2 HSE cis-reporter, Attagene RNA transcription; actives raise or lower the signal
# In short: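 HepG2, transient MRTU transfection, cis-promoter reporters (endogenous TF activity). 24 h compound. RNA → oligo(dT) RT → PCR → 6-FAM primer extension → HpaI cut → CE. Bidirectional fit vs DMSO.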
# [6] = ATG_PXRE_CIS: Attagene CIS-FACTORIAL HepG2 Assay for human Pregnane X Receptor Element (PXRE) (AID 2282957); conditions: HepG2 Attagene CIS-FACTORIAL PXRE reporter, mRNA; actives raise or lower the signal
# In short: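 Read-out: fluorescence of reporter-specific RT-PCR products resolved by capillary electrophoresis, fitted bidirectionally relative to DMSO. Human HepG2 liver cells carried transfected cis-promoter reporter units and were exposed to chemicals for 24 h.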
# [7] = target: Transcription factor Sp1 (Homo sapiens) (UniProt P08047); assay: ATG_Sp1_CIS: Attagene CIS-FACTORIAL HepG2 Assay for human Specificity Protein 1 (Sp1) (AID 2282961); conditions: HepG2 Sp1 cis-reporter transcription, actives raise or lower the signal
# In short: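 Chemicals are dosed onto HepG2 cells transfected with multiple cis-promoter reporter constructs, and after 24 h reporter RNA is reverse-transcribed, PCR-amplified and resolved by capillary electrophoresis for fluorescence quantitation; activity is scored up or down against DMSO.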
# [8] = target: Signal transducer and activator of transcription 3 (Homo sapiens) (UniProt P40763); assay: ATG_STAT3_CIS: Attagene CIS-FACTORIAL HepG2 Assay for human Signal Transducer and Activator of Transcription 3 (STAT3) (AID 2282963); conditions: HepG2, Attagene cis-factorial STAT3 reporter transcription; actives raise or lower the signal
# In short: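 Cis-factorial format: endogenous transcription factors in HepG2 drive transfected reporter units. After 24 h treatment, reporter RNA was reverse-transcribed, amplified, FAM-labelled and HpaI-digested before CE analysis; activity scored in both directions against DMSO.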
# [9] = ATG_TAL_CIS: Attagene CIS-FACTORIAL HepG2 Assay for human TAL Basal Promoter (AID 2282966); conditions: HepG2 Attagene cis-factorial TAL promoter reporter; actives raise or lower the signal;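 further: background control endpoint measuring basal TAL promoter reporter mRNA not a specific factor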
# In short: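 HepG2, transient MRTU transfection, 24 h compound exposure; RNA → oligo(dT) RT → PCR → 6-FAM primer extension → HpaI digest → CE fluorescence. Bidirectional curve fit vs DMSO. Background-control readout.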
# [10] = ATG_VDRE_CIS: Attagene CIS-FACTORIAL HepG2 Assay for human Vitamin D Receptor Element (VDRE) (AID 2282968); conditions: HepG2 VDRE cis-reporter transcription, actives raise or lower the signal
# In short: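 Measures endogenous factor activity through cis-element-driven reporter transcripts in transiently transfected HepG2. Cells are treated 24 h; reporter mRNA is quantified by RT-PCR and capillary electrophoresis; fitting is bidirectional.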
# [11] = target: Transcriptional activator Myb (Homo sapiens) (UniProt P10242); assay: ATG_Myb_CIS: Attagene CIS-FACTORIAL HepG2 Assay for human Myeloblastosis (Myb) Proto-Oncogene Transcription Factor (AID 2282986); conditions: HepG2 Attagene CIS-FACTORIAL Myb reporter transcription; actives raise or lower the signal
# In short: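 Using HepG2 liver cells bearing transiently transfected cis-promoter reporter constructs, the assay measures induction or loss of reporter mRNA after 24 hours of dosing. Detection used fluorescently labeled RT-PCR products separated by capillary electrophoresis.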
# [12] = ATG_NFI_CIS: Attagene CIS-FACTORIAL HepG2 Assay for human Nuclear Factor I (NFI) (AID 2282989); conditions: HepG2 cis-regulatory reporter, NFI response element transcription; actives raise or lower the signal
# In short: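 Transient MRTU transfection of HepG2 → 24 h chemical dosing → total RNA, oligo(dT) RT → PCR, 6-FAM primer extension, HpaI cut → capillary electrophoresis. Endpoint fitted bidirectionally relative to DMSO.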
# [13] = target: Myc proto-oncogene protein (Homo sapiens) (UniProt P01106); assay: ATG_Myc_CIS: Attagene CIS-FACTORIAL HepG2 Assay for human Myelocytomatosis (Myc) Proto-Oncogene Transcription Factor (AID 2282990); conditions: HepG2, Attagene cis-reporter transcription factor activity; actives raise or lower the signal
# In short: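 Cells of the HepG2 human liver line bear multiple cis-driven reporter transcription units. Reporter mRNA after 24 h exposure is reverse-transcribed, amplified, labelled and resolved by capillary electrophoresis, with gain- or loss-of-signal fitting relative to DMSO.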
# [14] = ATG_NRF2_ARE_CIS: Attagene CIS-FACTORIAL HepG2 Assay for human Nuclear Factor Erythroid 2 Related Factor 2 (NFR2) response to Antioxidant Response Elements (ARE) (AID 2282992); conditions: HepG2 Attagene ARE/NRF2 reporter, transcription factor activity; actives raise or lower the signal
# In short: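 Endogenous transcription factor activity read out as reporter transcript levels (RT-PCR plus capillary electrophoresis, fluorescence) in transiently transfected HepG2 cells. Measured at 24 h after dosing; gain or loss of signal fitted versus DMSO.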
# [15] = target: Cellular tumor antigen p53 (Homo sapiens) (UniProt P04637); assay: ATG_p53_CIS: Attagene CIS-FACTORIAL HepG2 Assay for human p53 Transcription Factor (AID 2282994); conditions: HepG2 p53 cis-element reporter, Attagene mRNA; actives raise or lower the signal
# In short: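 Endogenous p53 activity read in transiently transfected HepG2 from a cis-element-driven reporter transcript after 24 h exposure. RNA reverse-transcribed, PCR-amplified, fluorescently labelled and sized by capillary electrophoresis; gain or loss fitted against DMSO baseline.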
# [16] = target: Cellular tumor antigen p53 (Homo sapiens) (UniProt P04637); assay: TOX21_p53_BLA_p2_ratio: Tox21 HCT-116 p53 Agonism Beta-lactamase Assay, Ratio, Phase 2 (AID 2283592; active means hit-call score of the fitted dose curve at least 0.9, where 1 is the maximum)
# In short: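 Readout: blue/green (460/530 nm) FRET emission ratio after 2 h CCF4-AM loading at room temperature, excitation 405 nm. HCT116 p53 bla cells, 16 h compound exposure at 37C, 5% CO2; agonist direction fitted against DMSO baseline.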
# [17] = target: Transcription factor E2F1 (Homo sapiens) (UniProt Q01094); assay: ATG_E2F_CIS: Attagene CIS-FACTORIAL HepG2 Assay for human E2F Transcription Factor 1 (AID 2282935); conditions: HepG2 Attagene cis-reporter, E2F reporter RNA transcripts; actives raise or lower the signal
# In short: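 Fluorescent RT-PCR products, digested with HpaI for 2 h at 37 C, are separated by capillary electrophoresis. Source RNA comes from transfected HepG2 cultures treated for 24 h.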
# [18] = ATG_Sox_CIS: Attagene CIS-FACTORIAL HepG2 Assay for human SRY-box transcription factor (SOX) (AID 2282960); conditions: HepG2 Attagene cis-factorial SOX reporter, mRNA; actives raise or lower the signal
# In short: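 Fluorescence-labelled cDNA fragments from reporter transcripts, sized by CE, give the signal. Cells: HepG2, transiently transfected with cis-regulated reporter units. Exposure 24 h; DMSO negative control; bidirectional curve fitting.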
# [19] = target: X-box-binding protein 1 (Homo sapiens) (UniProt P17861); assay: ATG_Xbp1_CIS: Attagene CIS-FACTORIAL HepG2 Assay for human X-box Binding Protein 1 (XBP1) (AID 2282972); conditions: HepG2 XBP1 cis-element reporter, Attagene multiplex; actives raise or lower the signal
# In short: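 Reporter transcripts were quantified by RT-PCR with fluorescent primer extension and capillary electrophoresis after 24 h chemical exposure. Cells: transiently transfected HepG2 carrying cis-regulated reporter constructs; data fitted bidirectionally relative to DMSO.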
# [20] = ATG_M_06_TRANS: Attagene TRANS-FACTORIAL HepG2 Assay for M06 Transcription Factor (Internal Marker) (AID 2282983; active means hit-call score of the fitted dose curve at least 0.9, where 1 is the maximum); conditions: HepG2 Attagene TRANS M06 internal marker reporter
# In short: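 Read-out: fluorescent reporter cDNA fragments resolved by capillary electrophoresis after RT-PCR and HpaI cut. Source cells were HepG2 carrying transfected multi-reporter GAL4 constructs, dosed 24 h. Increase over DMSO control analysed.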
# Sequence of Cellular tumor antigen p53 (Homo sapiens) (P04637 whole entry, looked up): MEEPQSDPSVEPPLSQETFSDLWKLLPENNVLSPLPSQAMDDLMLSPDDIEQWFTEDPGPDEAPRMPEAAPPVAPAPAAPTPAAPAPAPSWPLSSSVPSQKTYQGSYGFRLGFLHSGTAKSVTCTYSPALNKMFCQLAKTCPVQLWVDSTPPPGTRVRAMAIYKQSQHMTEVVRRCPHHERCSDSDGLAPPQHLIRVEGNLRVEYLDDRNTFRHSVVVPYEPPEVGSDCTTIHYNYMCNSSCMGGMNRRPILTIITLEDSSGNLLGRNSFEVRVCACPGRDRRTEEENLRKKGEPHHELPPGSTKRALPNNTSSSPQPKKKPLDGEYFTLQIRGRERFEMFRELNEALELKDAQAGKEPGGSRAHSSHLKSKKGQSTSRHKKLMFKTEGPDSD
# Sequence of Hypoxia-inducible factor 1-alpha (Homo sapiens) (Q16665 whole entry, looked up): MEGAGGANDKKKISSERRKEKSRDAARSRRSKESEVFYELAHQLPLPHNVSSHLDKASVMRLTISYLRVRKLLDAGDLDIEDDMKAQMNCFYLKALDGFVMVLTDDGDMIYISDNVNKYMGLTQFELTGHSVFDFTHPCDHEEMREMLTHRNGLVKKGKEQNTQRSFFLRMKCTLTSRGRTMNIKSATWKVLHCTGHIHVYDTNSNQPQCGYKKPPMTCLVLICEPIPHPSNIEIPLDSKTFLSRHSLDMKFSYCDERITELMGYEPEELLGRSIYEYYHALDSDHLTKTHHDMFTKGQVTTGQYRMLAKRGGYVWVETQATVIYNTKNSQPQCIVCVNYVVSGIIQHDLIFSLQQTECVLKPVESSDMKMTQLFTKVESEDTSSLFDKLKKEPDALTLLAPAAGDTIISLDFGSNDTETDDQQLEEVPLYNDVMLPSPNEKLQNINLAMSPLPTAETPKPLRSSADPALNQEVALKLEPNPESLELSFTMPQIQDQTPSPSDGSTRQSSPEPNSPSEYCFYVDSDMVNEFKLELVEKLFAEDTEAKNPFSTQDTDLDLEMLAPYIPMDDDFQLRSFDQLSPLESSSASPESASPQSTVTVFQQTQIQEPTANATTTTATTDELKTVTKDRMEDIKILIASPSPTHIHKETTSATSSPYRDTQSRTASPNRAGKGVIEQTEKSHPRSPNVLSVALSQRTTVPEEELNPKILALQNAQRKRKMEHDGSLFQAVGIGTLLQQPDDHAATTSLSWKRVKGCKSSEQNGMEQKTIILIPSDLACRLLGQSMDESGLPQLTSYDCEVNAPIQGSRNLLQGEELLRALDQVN
# Sequence of Signal transducer and activator of transcription 3 (Homo sapiens) (P40763 whole entry, looked up): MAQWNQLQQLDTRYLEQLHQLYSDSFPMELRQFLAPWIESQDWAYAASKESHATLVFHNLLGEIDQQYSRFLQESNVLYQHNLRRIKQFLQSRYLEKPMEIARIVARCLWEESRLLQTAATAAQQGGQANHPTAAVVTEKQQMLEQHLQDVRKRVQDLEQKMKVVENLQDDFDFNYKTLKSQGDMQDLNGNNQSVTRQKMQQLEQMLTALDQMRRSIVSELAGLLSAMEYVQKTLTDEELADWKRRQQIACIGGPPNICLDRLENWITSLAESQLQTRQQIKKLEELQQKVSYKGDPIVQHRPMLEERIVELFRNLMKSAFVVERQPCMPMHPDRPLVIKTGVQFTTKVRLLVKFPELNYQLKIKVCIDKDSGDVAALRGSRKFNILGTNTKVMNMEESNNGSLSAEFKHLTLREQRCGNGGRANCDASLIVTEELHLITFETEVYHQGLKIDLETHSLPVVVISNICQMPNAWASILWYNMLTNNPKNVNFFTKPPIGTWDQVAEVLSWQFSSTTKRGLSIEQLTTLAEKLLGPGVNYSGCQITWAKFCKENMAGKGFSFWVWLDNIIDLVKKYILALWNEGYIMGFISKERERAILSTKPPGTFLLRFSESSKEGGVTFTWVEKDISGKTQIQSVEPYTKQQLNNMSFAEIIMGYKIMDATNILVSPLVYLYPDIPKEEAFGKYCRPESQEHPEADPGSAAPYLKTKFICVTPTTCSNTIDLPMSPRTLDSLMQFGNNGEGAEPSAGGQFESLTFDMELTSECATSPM
# Sequence of CCAAT/enhancer-binding protein beta (Homo sapiens) (P17676 whole entry, looked up): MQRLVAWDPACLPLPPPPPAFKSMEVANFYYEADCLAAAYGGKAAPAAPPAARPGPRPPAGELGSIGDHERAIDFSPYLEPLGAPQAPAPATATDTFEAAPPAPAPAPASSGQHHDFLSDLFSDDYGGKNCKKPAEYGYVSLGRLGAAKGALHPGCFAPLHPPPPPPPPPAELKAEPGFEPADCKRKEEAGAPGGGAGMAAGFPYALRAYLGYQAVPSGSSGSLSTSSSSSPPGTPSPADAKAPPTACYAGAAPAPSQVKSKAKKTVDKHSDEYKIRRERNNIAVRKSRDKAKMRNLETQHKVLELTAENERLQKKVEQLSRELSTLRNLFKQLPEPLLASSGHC
# Sequence of Heat shock factor protein 1 (Homo sapiens) (Q00613 whole entry, looked up): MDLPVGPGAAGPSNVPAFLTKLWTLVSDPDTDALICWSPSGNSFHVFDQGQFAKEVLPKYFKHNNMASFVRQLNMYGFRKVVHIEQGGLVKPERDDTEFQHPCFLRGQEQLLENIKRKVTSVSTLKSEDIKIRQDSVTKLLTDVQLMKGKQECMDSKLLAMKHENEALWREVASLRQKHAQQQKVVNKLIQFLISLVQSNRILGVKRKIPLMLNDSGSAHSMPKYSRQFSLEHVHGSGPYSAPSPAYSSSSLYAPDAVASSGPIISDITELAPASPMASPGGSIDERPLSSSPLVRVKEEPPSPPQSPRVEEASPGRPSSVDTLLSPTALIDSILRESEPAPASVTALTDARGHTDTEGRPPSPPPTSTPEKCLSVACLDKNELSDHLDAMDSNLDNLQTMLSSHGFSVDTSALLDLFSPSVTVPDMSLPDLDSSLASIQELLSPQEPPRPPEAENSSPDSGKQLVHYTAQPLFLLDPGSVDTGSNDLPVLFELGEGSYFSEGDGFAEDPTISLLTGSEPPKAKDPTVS
# Sequence of Transcription factor E2F1 (Homo sapiens) (Q01094 whole entry, looked up): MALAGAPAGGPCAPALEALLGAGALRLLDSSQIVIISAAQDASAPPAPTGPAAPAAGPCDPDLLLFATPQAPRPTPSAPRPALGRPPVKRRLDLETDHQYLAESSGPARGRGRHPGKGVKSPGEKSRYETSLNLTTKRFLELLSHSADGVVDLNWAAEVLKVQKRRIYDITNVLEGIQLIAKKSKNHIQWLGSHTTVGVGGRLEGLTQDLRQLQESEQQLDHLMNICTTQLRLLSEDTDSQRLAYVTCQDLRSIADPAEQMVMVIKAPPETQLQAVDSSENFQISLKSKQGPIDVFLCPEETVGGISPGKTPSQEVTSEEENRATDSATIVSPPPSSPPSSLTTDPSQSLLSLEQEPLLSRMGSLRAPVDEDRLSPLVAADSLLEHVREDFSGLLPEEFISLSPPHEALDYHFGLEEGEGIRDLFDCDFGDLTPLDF
# Sequence of Hepatocyte nuclear factor 6 (Homo sapiens) (Q9UBC0 whole entry, looked up, the tested form may be a part): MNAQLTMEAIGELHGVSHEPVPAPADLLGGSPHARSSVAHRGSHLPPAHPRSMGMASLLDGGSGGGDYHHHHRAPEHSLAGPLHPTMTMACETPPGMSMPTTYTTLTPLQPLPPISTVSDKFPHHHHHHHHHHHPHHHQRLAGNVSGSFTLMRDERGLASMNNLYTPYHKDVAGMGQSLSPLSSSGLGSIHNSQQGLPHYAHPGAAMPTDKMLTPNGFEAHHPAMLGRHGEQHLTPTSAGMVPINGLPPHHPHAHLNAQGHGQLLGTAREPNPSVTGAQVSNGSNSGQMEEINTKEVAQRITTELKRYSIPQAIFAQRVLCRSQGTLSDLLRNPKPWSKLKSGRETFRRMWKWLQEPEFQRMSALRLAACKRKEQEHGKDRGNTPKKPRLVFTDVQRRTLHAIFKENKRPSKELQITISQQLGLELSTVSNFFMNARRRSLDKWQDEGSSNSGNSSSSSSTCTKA
# Sequence of X-box-binding protein 1 (Homo sapiens) (P17861 whole entry, looked up): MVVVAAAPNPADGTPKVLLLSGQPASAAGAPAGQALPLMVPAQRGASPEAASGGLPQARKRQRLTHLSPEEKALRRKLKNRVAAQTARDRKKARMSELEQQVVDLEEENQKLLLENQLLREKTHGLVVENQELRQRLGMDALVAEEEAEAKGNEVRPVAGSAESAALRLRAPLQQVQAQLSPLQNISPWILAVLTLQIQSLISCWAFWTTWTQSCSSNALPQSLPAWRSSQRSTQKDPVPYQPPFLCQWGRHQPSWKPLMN
# Sequence of Transcription factor Sp1 (Homo sapiens) (P08047 whole entry, looked up): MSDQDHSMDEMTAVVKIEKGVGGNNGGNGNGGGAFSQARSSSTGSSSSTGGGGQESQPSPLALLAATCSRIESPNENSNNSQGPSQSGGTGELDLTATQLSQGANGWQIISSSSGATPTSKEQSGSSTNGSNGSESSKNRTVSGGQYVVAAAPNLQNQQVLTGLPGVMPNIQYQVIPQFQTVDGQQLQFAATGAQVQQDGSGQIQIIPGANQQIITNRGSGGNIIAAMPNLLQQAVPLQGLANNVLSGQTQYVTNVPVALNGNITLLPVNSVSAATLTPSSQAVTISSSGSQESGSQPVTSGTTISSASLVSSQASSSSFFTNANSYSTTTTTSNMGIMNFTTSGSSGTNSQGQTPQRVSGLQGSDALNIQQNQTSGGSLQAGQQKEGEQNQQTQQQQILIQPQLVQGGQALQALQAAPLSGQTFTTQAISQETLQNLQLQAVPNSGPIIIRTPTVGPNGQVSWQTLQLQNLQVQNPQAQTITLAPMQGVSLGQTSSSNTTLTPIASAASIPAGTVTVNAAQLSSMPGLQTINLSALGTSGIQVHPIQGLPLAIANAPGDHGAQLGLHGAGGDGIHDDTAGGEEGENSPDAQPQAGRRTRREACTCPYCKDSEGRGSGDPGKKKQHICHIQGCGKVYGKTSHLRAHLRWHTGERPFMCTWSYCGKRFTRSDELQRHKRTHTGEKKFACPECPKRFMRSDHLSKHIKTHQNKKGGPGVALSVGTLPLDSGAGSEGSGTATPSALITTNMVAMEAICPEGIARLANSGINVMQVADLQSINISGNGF
compound,measurement,setting,value
Nc1nnc(-c2ccc([N+](=O)[O-])o2)o1,outcome,[1],inactive
same,outcome,[2],inactive
same,outcome,[3],inactive
same,outcome,[4],inactive
same,outcome,[5],inactive
same,outcome,[6],inactive
same,outcome,[7],inactive
same,outcome,[8],inactive
same,outcome,[9],inactive
same,outcome,[10],inactive
same,outcome,[11],inactive
same,outcome,[12],inactive
same,AC50,[13],12 µM (active)
same,AC50,[14],20.8 µM (active)
same,outcome,[15],inactive
same,AC50,[16],85.7 µM (active)
Cc1cc(-n2nc3ccc(Cl)cc3n2)c(O)c(C(C)(C)C)c1,outcome,[1],inactive
same,outcome,[17],inactive
same,outcome,[3],inactive
same,outcome,[4],inactive
same,outcome,[5],inactive
same,AC50,[6],2.86 µM (active)
same,outcome,[18],inactive
same,outcome,[8],inactive
same,outcome,[9],inactive
same,outcome,[10],inactive
same,outcome,[19],inactive
same,outcome,[20],inactive
same,outcome,[11],inactive
same,outcome,[12],inactive
same,outcome,[13],inactive
same,outcome,[14],inactive
same,outcome,[15],inactive
same,outcome,[16],inactive
CCCCNC(N)=O,outcome,[1],inactive
same,outcome,[17],inactive
same,outcome,[3],inactive
same,outcome,[4],inactive
same,outcome,[5],inactive
same,AC50,[6],68.7 µM (active)
same,outcome,[7],inactive
same,outcome,[8],inactive
same,outcome,[9],inactive
same,outcome,[10],inactive
same,outcome,[19],inactive
same,outcome,[20],inactive
same,outcome,[11],inactive
same,outcome,[12],inactive
same,outcome,[13],inactive
same,outcome,[14],inactive
same,outcome,[15],inactive
same,outcome,[16],inactive
O=C(Oc1ccccc1)c1ccccc1,outcome,[1],inactive
same,outcome,[17],inactive
same,outcome,[2],inactive
same,outcome,[3],inactive
same,outcome,[4],inactive
same,outcome,[5],inactive
same,outcome,[18],inactive
same,outcome,[7],inactive
same,outcome,[8],inactive
same,outcome,[9],inactive
same,outcome,[20],inactive
same,outcome,[12],inactive
same,outcome,[13],inactive
same,outcome,[14],inactive
CCCCC(CC)COC(=O)CS (stereo not drawn),outcome,[1],inactive
same,outcome,[17],inactive
same,outcome,[2],inactive
same,outcome,[3],inactive
same,outcome,[4],inactive
same,outcome,[5],inactive
same,AC50,[6],13.1 µM (active)
same,outcome,[7],inactive
same,outcome,[9],inactive
same,AC50,[10],26.4 µM (active)
same,outcome,[12],inactive
same,outcome,[14],inactive
same,outcome,[15],inactive
same,outcome,[16],inactive
CC(=O)Nc1c(I)c(NC(C)=O)c(I)c(C(=O)O)c1I,outcome,[1],inactive
same,outcome,[17],inactive
same,outcome,[2],inactive
same,outcome,[4],inactive
same,outcome,[5],inactive
same,outcome,[6],inactive
same,outcome,[7],inactive
same,outcome,[19],inactive
same,outcome,[20],inactive
same,outcome,[12],inactive
same,outcome,[13],inactive
same,outcome,[14],inactive
CC(C)CC(=O)CC(C)CC(C)C (stereo not drawn),outcome,[1],inactive
same,outcome,[17],inactive
same,outcome,[3],inactive
same,outcome,[4],inactive
same,outcome,[5],inactive
same,AC50,[6],29.3 µM (active)
same,outcome,[18],inactive
same,outcome,[8],inactive
same,outcome,[9],inactive
same,outcome,[19],inactive
same,outcome,[11],inactive
same,outcome,[12],inactive
same,outcome,[13],inactive
same,AC50,[14],116 µM (active)
same,outcome,[15],inactive
same,outcome,[16],inactive
c1ccc(CNc2ncnc3nc[nH]c23)cc1,outcome,[1],inactive
same,outcome,[17],inactive
same,outcome,[2],inactive
same,outcome,[4],inactive
same,outcome,[5],inactive
same,outcome,[7],inactive
same,outcome,[8],inactive
same,outcome,[9],inactive
same,outcome,[10],inactive
same,outcome,[19],inactive
same,outcome,[20],inactive
same,outcome,[12],inactive
same,outcome,[14],inactive
same,outcome,[15],inactive
Clc1ccccn1,outcome,[1],inactive
same,outcome,[17],inactive
same,outcome,[3],inactive
same,outcome,[4],inactive
same,outcome,[5],inactive
same,outcome,[6],inactive
same,outcome,[7],inactive
same,outcome,[10],inactive
same,outcome,[19],inactive
same,outcome,[20],inactive
same,outcome,[11],inactive
same,outcome,[12],inactive
same,outcome,[13],inactive
same,outcome,[14],inactive
same,outcome,[15],inactive
same,outcome,[16],inactive

# From PubChem BioAssay (EPA / NIEHS)
